Here are results for seven compounds from PubChem BioAssay (NCI).

Some test systems named below: NCI-H23 lung; NCI-H226 lung; NCI-H322M lung; HOP-62 NSCLC; NCI-H460 lung; HOP-92 NSCLC; NCI-H522 lung; A549/ATCC NSCLC; 786-0 renal; COLO 205 colon; DU-145 prostate; K-562 leukemia; MALME-3M melanoma; MDA-MB-231 breast; RXF 393 renal; SF-268 CNS; SF-295 CNS; SF-539 CNS; UACC-257 melanoma; M14 melanoma.
What all share (assay): NCI-60 one-dose screen, 48 h (100 = growth as untreated, 0 = no growth, -100 = all killed)
What all share (conditions): 10 µM unless noted

The panel holds about 83,000 compounds, 20% with a hit somewhere; the sample as a whole holds those more often.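 Single-dose data. Exposure time 48 hours. Values below 10 considered active.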 Values without a mark were called inactive. The source made the active and inactive calls.

Turning to `O=S(=O)(NCCNc1nccc(-c2c(-c3cccc(O)c3)nc3occn23)n1)c1cccc(F)c1`, the growth in the test with NCI-H23 lung was 97.9%; in the test on NCI-H226 lung it was 105%; with NCI-H322M lung, 97.3%; in the test with HOP-62 NSCLC it was 121%; in the test with NCI-H460 lung, 95.9%; in the test with HOP-92 NSCLC it was 93%. Besides, the growth was 81.1% in the test on NCI-H522 lung; 92.6% with A549/ATCC NSCLC; 91.5% with 786-0 renal; 30.1% in the test on COLO 205 colon; 104% in the test with DU-145 prostate; 70.8% in the test with K-562 leukemia. Further, the growth in the test on MALME-3M melanoma was 4.35% (active); with MDA-MB-231 breast, 69.4%; with RXF 393 renal, 91.6%; in the test with SF-268 CNS, 93.1%; with SF-295 CNS, 106%; in the test on SF-539 CNS, 111%. The growth was 39.7% in the test on UACC-257 melanoma and 35.9% in the test on M14 melanoma.
Turning to `O=C1OC(Cc2ccccc2)C1c1ccccc1` (stereo not given), the growth is 106% in the test with NCI-H23 lung; 102% in the test on NCI-H226 lung; 110% in the test with NCI-H322M lung; 104% with HOP-62 NSCLC; 107% with NCI-H460 lung; 104% in the test on HOP-92 NSCLC. The growth in the test with NCI-H522 lung was 89.7%; with A549/ATCC NSCLC it was 95.9%; in the test on 786-0 renal it was 102%; in the test on COLO 205 colon, 109%; in the test on DU-145 prostate, 110%; with K-562 leukemia it was 108%. For the same compound, the growth in the test on MALME-3M melanoma is 106%; in the test with MDA-MB-231 breast, 102%; in the test with RXF 393 renal it was 120%; in the test on SF-268 CNS, 97.9%; with SF-295 CNS, 98.2%; with SF-539 CNS it was 102%. Further, the values for the growth in the test on UACC-257 melanoma and with M14 melanoma were 93.9% and 104%, respectively.
For the compound `O=C(c1nnc(Nc2ccccc2Br)o1)c1c[nH]c2ccccc12`, the growth was 88.1% in the test on NCI-H23 lung; 85.6% in the test on NCI-H226 lung; 94.6% in the test on NCI-H322M lung; 79.2% in the test with HOP-62 NSCLC; 99.2% in the test with NCI-H460 lung; 97.9% with HOP-92 NSCLC. For the same compound, the growth in the test on NCI-H522 lung was 98.2%; in the test with A549/ATCC NSCLC, 88.2%; in the test on 786-0 renal, 103%; in the test on COLO 205 colon, 98.9%; with DU-145 prostate, 107%; in the test on K-562 leukemia it was 112%. Further, the growth is 105% in the test with MALME-3M melanoma; 88.9% in the test with MDA-MB-231 breast; 125% in the test on RXF 393 renal; 105% in the test with SF-268 CNS; 108% in the test with SF-295 CNS; 104% with SF-539 CNS. Further, the growth in the test on UACC-257 melanoma is 92.6%; in the test with M14 melanoma it was 92.5%.
Take `Cc1cnc(C(=O)Nc2nc3ccc(S(=O)(=O)Nc4ccc(C(C)(C)C)cc4)cc3[nH]2)cn1`: the growth in the test with NCI-H23 lung was 37.4%; with NCI-H226 lung, 31.3%; with NCI-H322M lung it was 41.6%; in the test on HOP-62 NSCLC, 42.5%; with NCI-H460 lung, 1.67% (active); in the test on HOP-92 NSCLC it was 37.4%. Moreover, the growth is 24.4% with NCI-H522 lung; 21.6% in the test on A549/ATCC NSCLC; 22.7% with 786-0 renal; 6.64% (active) in the test with COLO 205 colon; 12.4% with DU-145 prostate; 11.4% with K-562 leukemia. The growth in the test with MALME-3M melanoma is 43.8%; with MDA-MB-231 breast, 30.6%; in the test with RXF 393 renal, -13.9% (active); with SF-268 CNS, 48.1%; with SF-295 CNS, 21.9%; in the test on SF-539 CNS, -33.6% (active). For the same compound, the growth with UACC-257 melanoma is 59.1%; in the test with M14 melanoma, 1.89% (active).
In the case of `CC1(C)CC(O)CCCCCCOc2c(CN)cccc2NC(=O)c2nc(cnc2N)-c2ccc(cc2)S1(=O)=O` (stereo not given), the growth in the test with NCI-H23 lung is 28%; in the test with NCI-H226 lung it was 48.6%; with NCI-H322M lung it was 44.4%; with HOP-62 NSCLC, 44.7%; with NCI-H460 lung, -30.2% (active); in the test with HOP-92 NSCLC it was 115%. In addition, the growth is 12.6% with NCI-H522 lung; 27.9% with A549/ATCC NSCLC; -15.4% (active) with 786-0 renal; 22.9% in the test on COLO 205 colon; 15.1% in the test on DU-145 prostate; -26.3% (active) in the test with K-562 leukemia. The growth is -71.5% (active) with MALME-3M melanoma; 39.8% in the test with MDA-MB-231 breast; 19.6% in the test with RXF 393 renal; 26.1% with SF-268 CNS; 21.3% in the test with SF-295 CNS; -60.5% (active) in the test with SF-539 CNS. Moreover, the growth is 21.9% in the test with UACC-257 melanoma and -72.7% (active) with M14 melanoma.
For `NC(=O)Nc1ccc(-n2cnc3cc(-c4ccc(O)cc4)ccc32)cc1`, the growth in the test with NCI-H23 lung is 103%; in the test on NCI-H226 lung, 110%; in the test on NCI-H322M lung, 101%; with HOP-62 NSCLC it was 104%; with NCI-H460 lung, 102%; with HOP-92 NSCLC it was 149%. For the same compound, the growth in the test on NCI-H522 lung is 73.3%; in the test on A549/ATCC NSCLC it was 96.8%; in the test with 786-0 renal, 109%; in the test on COLO 205 colon it was -20.8% (active); in the test on DU-145 prostate it was 107%; with K-562 leukemia it was 89.3%. The growth was 98.4% in the test on MALME-3M melanoma; 107% with MDA-MB-231 breast; 123% in the test with RXF 393 renal; 96.3% in the test on SF-268 CNS; 97.4% in the test on SF-295 CNS; 67.2% in the test with SF-539 CNS. The growth was 112% with UACC-257 melanoma and 91.6% with M14 melanoma.
Turning to `O=C(Cc1ccccc1)NNc1nc(Cl)nc(N2CCN(C(c3ccccc3)c3ccccc3)CC2)n1`, the growth with NCI-H23 lung was 83%; in the test on NCI-H226 lung it was 94.2%; with NCI-H322M lung, 89.7%; in the test with HOP-62 NSCLC it was 98.6%; in the test with NCI-H460 lung it was 102%; with HOP-92 NSCLC, 74.3%. For the same compound, the growth in the test with NCI-H522 lung was -26.6% (active); in the test on A549/ATCC NSCLC it was 98.5%; in the test with 786-0 renal, 95.4%; with COLO 205 colon, 98.6%; in the test with DU-145 prostate, 110%; in the test with K-562 leukemia it was 9.78% (active). Moreover, the growth in the test on MALME-3M melanoma is 99.6%; in the test on MDA-MB-231 breast it was 84.4%; in the test on RXF 393 renal it was 85.8%; in the test with SF-268 CNS, 100%; in the test on SF-295 CNS, 98.6%; in the test with SF-539 CNS, 102%. In addition, the values for the growth in the test with UACC-257 melanoma and in the test on M14 melanoma were 90.6% and 81.6%, respectively.
